Test results reported in PubChem BioAssay AID1822 (The Scripps Research Institute Molecular Screening Center, 2009).
The campaign covered roughly 290,000 compounds. About 3,500 (1.2%) were called active. This excerpt belongs to a sample that is enriched for actives. Values without a mark were called inactive.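 The calls were made as follows: active = inhibition above the campaign mean inhibition over all tested compounds plus 3 SD (cut at about 28% in these data); inactive = the rest.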

Each molecule was assayed on M18 aspartyl aminopeptidase (Plasmodium falciparum 3D7) (assay: inhibition of P. falciparum M18 aminopeptidase – biochemical, QFRET, recombinant enzyme, primary screen (AID 1822;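 also: 0% = plate median of test compound wells and 100% = 2 mM ZnCl2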)). Details: recombinant PfM18AAP, H-Glu-NHMec fluorogenic cleavage; at 7.35 µM; stronger effect = higher value.
In the case of `O=C(CN1CCOC1=O)N1CCCC(Nc2ccc(F)c(F)c2)C1` (stereo not given), the inhibition is reported as -0.1%.
`Cc1ccc(Sc2cc(N3CCOCC3)nc(-c3ccccc3)n2)cc1` was tested, and the inhibition was 28.3% (active).
With `Cc1cc(F)ccc1N1CCC(N2CCN(C)C(CCO)C2)CC1` (stereo not given) the inhibition was -5.24%.
`COc1cc(CC(=O)N2CCC(n3nccc3NC(=O)C3CC3)CC2)cc(OC)c1OC` showed an inhibition of 1.44%.
For `Cc1ccc(OCc2n[nH]c(=S)n2-c2ccc(C)cc2)cc1`, the inhibition was 14.1%.
With `CCN(CC)c1ccc2oc(=O)c(C)nc2c1` the inhibition was 55.5% (active).
`COc1ccc(Cc2nnc(N/N=C/c3ccccc3O)[nH]c2=O)cc1OC` was tested, and the inhibition was 54.3% (active).
`CCCn1c2ccccc2c2cnn(CC(=O)NCCCN3CCCCC3CC)c(=O)c21` (stereo not given) showed an inhibition of 2.69%.
Molecule `COc1cccc(NC(=S)NCCCN2CCOCC2)c1` has an inhibition of -6.09%.
`O=C(Nc1cccnc1)c1cc(Cl)ccc1Cl` was tested, and the inhibition was -0.24%.
`CC(C)=CCN1CCN(CCCc2ccccc2)CC1CCO` (stereo not given) gave an inhibition of -4.62%.
`Cc1ccc(S(=O)(=O)NNC(=O)Nc2cccc3ccccc23)cc1` was tested, and the inhibition was 10.5%.
With `Cc1cc(C)c(S(=O)(=O)Nc2c(C)n(C)n(-c3ccccc3)c2=O)cc1[N+](=O)[O-]` the inhibition was 1.79%.
For `O=C(O)c1cccc(NC(=S)N/N=C/c2c[nH]c3ccccc23)c1`, the inhibition was 38.5% (active).
In the case of `O=C1CCN(CCCc2ccccc2)CCN1CCO`, the inhibition is reported as 10.1%.
In the case of `O=C1c2ccccc2C(=O)N1CCOc1ccc(F)cc1`, the inhibition is reported as -6.45%.
`Cc1ccc(S(=O)(=O)N(CC(=O)NN=C2CCN(C)CC2)c2ccc(F)cc2)cc1` was tested, and the inhibition was -4.43%.
With `CSCCC(NS(=O)(=O)c1ccc(C)cc1)C(=O)N1CCCC1` (stereo not given) the inhibition was -2.59%.
Work on `O=C(COc1ccccc1Cl)Nc1ccc(C(=O)c2ccc(C(=O)O)cc2)cc1` yielded an inhibition of -8.1%.
`Cc1ccc(C(=O)c2c(NC(=O)c3ccncc3)sc3c2CCCC3)cc1` showed an inhibition of -11.4%.
With `COc1ccc(C(=O)NC(=S)NNC(=O)c2c(-c3ccccc3)noc2C)cc1` the inhibition was 5.86%.
Work on `Oc1ccc(Cl)cc1/C=N/c1nc2ccccc2[nH]1` yielded an inhibition of 0.82%.
`Cc1cc(C)c([N+](=O)[O-])cc1-c1ccc(/C=N/NC(=O)c2nonc2N)o1` gave an inhibition of 4.59%.
`CCc1[nH]nc(C(=O)N2CCCC(CO)(Cc3ccc(F)cc3F)C2)c1C` (stereo not given) was tested, and the inhibition was -13.6%.
`CN(C)c1ccc(C(CC(=O)O)C(=O)O)cc1` (stereo not given) was tested, and the inhibition was 33.2% (active).
`CCc1ccc(-c2cc3c(=O)n(CC(=O)NCCCN4CCN(Cc5ccccc5)CC4)nc(C)n3n2)cc1` gave an inhibition of -0.45%.
`Cc1ccc(C(=O)NC(=S)NCCN2CCOCC2)cc1` gave an inhibition of -7.16%.
`CSc1nnc(NC(=O)c2nc(S(=O)(=O)Cc3ccc(C)cc3)ncc2Cl)s1` was tested, and the inhibition was -15.5%.
`COc1ccc2nc(Nc3nc(-c4ccncc4)cs3)sc2c1` gave an inhibition of -1.76%.
`Cc1c(NC(=O)Nc2ccccc2Cl)sc(=S)n1C` gave an inhibition of 4.48%.
Work on `CC(C)CNC(=O)C(=O)Nc1ccc(N(C)C)cc1` yielded an inhibition of 5.25%.
With `O=C(N/N=C/c1c[nH]c2ccccc12)c1ccccc1O` the inhibition was 9.89%.
`COc1ccc(C(C)C)cc1S(=O)(=O)Nc1ncn[nH]1` gave an inhibition of 8.59%.
`CSc1ccc(CCNC(=O)CS(=O)(=O)Cc2nc(-c3ccccc3F)oc2C)cc1` showed an inhibition of -0.36%.
With `O=C(CSC(=S)N1CCOCC1)c1cc(Br)cc(Br)c1O` the inhibition was 44.3% (active).
`COc1ccc(Nc2cc(Sc3ccc(OC)cc3)ncn2)cc1` was tested, and the inhibition was 2.95%.
`CCOc1cc(NC(=O)c2cnccn2)c(OCC)cc1NC(=O)c1ccc(C)cc1` was tested, and the inhibition was 5.95%.
Molecule `O=C(Nc1ccc(C(=O)NCc2ccccc2Cl)cc1)C1=CSCCO1` has an inhibition of 2.51%.
For `Cc1[nH]n(-c2ccccc2)c(=O)c1/C=N/NC(=O)c1ccoc1C`, the inhibition was -3.48%.
In the case of `COc1ccc(OC)c(/C=N/NC(=O)CSc2nnc(C)n2-c2ccccc2)c1`, the inhibition is reported as -0.06%.
`COc1ccc(/C=C/C(=O)Nc2cccnc2)cc1OC` showed an inhibition of -3.57%.
With `COc1ccc(C)cc1Nc1nc(C)nc2c1oc1ccccc12` the inhibition was 2.6%.
For `COc1cc(/C=N/O)ccc1OCc1ccc([N+](=O)[O-])cc1`, the inhibition was 2.23%.
`O=C(Cn1nc([N+](=O)[O-])nc1Br)NC1CCCCC1` was tested, and the inhibition was 0.92%.
For `CCOc1cccc(/C=N/N2C(=O)CSC2=S)c1O`, the inhibition was 38.7% (active).
`Cc1ccc(/C=N/NC(=O)CSc2ccccn2)o1` gave an inhibition of 5.97%.
Molecule `CCOc1cc(C(=O)O)ccc1OCCOc1ccccc1` has an inhibition of 9.32%.
In the case of `Cc1ccc(S(=O)(=O)N/N=C\c2cc3c(cc2[N+](=O)[O-])OCO3)cc1`, the inhibition is reported as 51.5% (active).
Work on `CC(=O)NC(=S)NNC(=O)c1ccc(Br)cc1` yielded an inhibition of 10.7%.
`O=C1CSC(=S)N1/N=C/c1ccc(O)c([N+](=O)[O-])c1` was tested, and the inhibition was 39.1% (active).
With `O=C(CN1CCN(c2ccc(O)cc2)CC1)Nc1ccc(-c2ccccc2)cc1` the inhibition was 42% (active).
In the case of `O=C(O)C1CCN(c2ccc([N+](=O)[O-])cc2[N+](=O)[O-])CC1`, the inhibition is reported as -4.27%.
`CSC(=S)N/N=C/c1c[nH]c2ccccc12` was tested, and the inhibition was 9.14%.
With `COc1ccc(C(=O)NCc2nnc(SCC(=O)NC3=NCCS3)n2C)cc1` the inhibition was -2.4%.
`Cc1cc(N/N=C/c2ccccc2F)c2ccccc2n1` showed an inhibition of 3.64%.
Molecule `O=S(=O)(NC1CC1)c1ccc(F)c(F)c1` has an inhibition of -0.16%.
Molecule `CCCCN(CCCC)CCNC(=O)CN1C(=O)COc2ccc(S(=O)(=O)N3CCOCC3)cc21` has an inhibition of 7.53%.
In the case of `CN(C)c1ccc(N/C=C/C(=O)C(F)(F)F)cc1`, the inhibition is reported as 29.1% (active).
`Cc1cc(N2CCOCC2)nc(-c2ccc(Br)cc2)n1` gave an inhibition of -2.46%.
Molecule `CCC(C)(C)NC(=O)C(c1ccc(O)cc1)N(Cc1ccco1)C(=O)CCC(=O)Nc1ccccn1` (stereo not given) has an inhibition of -14.9%.
